Test results taken from PubChem BioAssay (NCATS).
Several values for one entry are separate records, joined by “and”; a condition that tells them apart may be missing. Equal entries are not always repeated. Results filed as inconclusive are left out. Unmarked numbers belong to inactive results. Activity calls are given as the source filed them. Calls come from the whole dose curve; as a rule, active = well fitted curve in the direction sought with a large enough effect; inconclusive = small, poorly fitted or top-dose-only effect, or another doubt; inactive = no such curve, though single readings can be large; an effect the other way counts as inactive or inconclusive.

Experiments:
[1] = Viability qHTS for spleen associated tyrosine kinase inhibitor (SYKi) naive MV4-11 cells (AID 1963823); note: nearly all actives have a fitted effect of over 40% in size
Method in brief: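 Luminescence from CellTiter-Glo, developed 10 min at room temperature, gave viability of MV4-11 cells never exposed to SYK inhibitor. Cells (500/well) had been incubated with compounds for 72 hr under standard culture conditions.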

[2] = Viability qHTS for spleen associated tyrosine kinase inhibitor (SYKi) drug resistant MV4-11 cells (AID 1963824); note: nearly all actives have a fitted effect of over 35% in size
Method in brief: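 SYK inhibitor-resistant MV4-11 AML cells, 500 per well, added to predispensed compounds and incubated 72 hr at 37 C, 5% CO2. Viability measured by CellTiter-Glo luminescence after 10 min at room temperature.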

[3] = Quantitative highthroughput screen to assess conditional lethalithy of NOMO1 cells grown in RPMI1640 with untreated serum (RPMI+s) (AID 1963876); note: nearly all actives have a fitted effect of over 35% in size;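 for Viability: 100% = DMSO wells and 0% = empty wells without cells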
Method in brief: (§1)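 Each medium arm—HPLM with 10% dialyzed FBS, or RPMI1640 with 5 mM glucose and 10% untreated or dialyzed FBS—was screened against an 11-point, 3-fold compound titration for 48 h at 37 °C, with CellTiter-Glo luminescence as endpoint.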

[4] = Quantitative highthroughput screen to assess conditional lethalithy of NOMO1 cells grown in RPMI1640 with dialyzed fetal bovine serum (RPMI+ds) (AID 1963877); note: nearly all actives have a fitted effect of over 30% in size;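 for Viability: series mostly up to about 46 µM; 100% = DMSO control wells and 0% = empty wells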
Method in brief: as §1

[5] = Quantitative highthroughput screen to assess conditional lethalithy of NOMO1 cells grown in Human Plasma-Like Medium with dialyzed fetal bovine serum (HPLM+ds) (AID 1963878); note: nearly all actives have a fitted effect of over 35% in size;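 for Viability: 100% = DMSO wells and 0% = empty wells on each plate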
Method in brief: as §1

[6] = Quantitative highthroughput screen to assess conditional lethalithy of P12 Ichikawa cells grown in Human Plasma-Like Medium with dialyzed fetal bovine serum (HPLM+ds) (AID 1963879); conditions: Potency: viability; note: nearly all actives have a fitted effect of over 35% in size; for Viability: series mostly up to about 46 µM
Method in brief: as §1

[7] = Quantitative highthroughput screen to assess conditional lethalithy of P12 Ichikawa cells grown in RPMI1640 with dialyzed fetal bovine serum (RPMI+ds) (AID 1963880); conditions: Potency: P12-Ichikawa viability; note: nearly all actives have a fitted effect of over 35% in size;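 for Viability: 100% = DMSO wells and 0% = empty wells on each plate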
Method in brief: as §1

[8] = Quantitative highthroughput screen to assess conditional lethalithy of P12 Ichikawa cells grown in RPMI1640 with untreated serum (RPMI+s) (AID 1963881); conditions: Potency: viability; note: nearly all actives have a fitted effect of over 35% in size;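 for Viability: series mostly up to about 46 µM; 100% = DMSO wells and 0% = empty wells without cells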
Method in brief: as §1

[9] = Quantitative highthroughput screen to assess conditional lethalithy of SEM cells grown in Human Plasma-Like Medium with dialyzed fetal bovine serum (HPLM+ds) (AID 1963882); note: nearly all actives have a fitted effect of over 35% in size; for Viability: series mostly up to about 46 µM
Method in brief: as §1

[10] = Quantitative highthroughput screen to assess conditional lethalithy of SEM cells grown in RPMI1640 with unreated serum (RPMI+s) (AID 1963883); note: nearly all actives have a fitted effect of over 35% in size;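 for Viability: 100% = DMSO wells and 0% = empty wells without cells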
Method in brief: as §1

[11] = Quantitative highthroughput screen to assess conditional lethalithy of SEM cells grown in RPMI1640 with dialyzed fetal bovine serum (RPMI+ds) (AID 1963884); note: nearly all actives have a fitted effect of over 35% in size;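 for Viability: series mostly up to about 46 µM; 100% = DMSO control wells and 0% = empty wells without cells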
Method in brief: as §1

[12] = Cellular viability qHTS for adrenocortical cancer (ACC) cell line NCI-H295R (AID 1963990); note: nearly all actives have a fitted effect of over 60% in size
Method in brief: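 Luminescent ATP read-out (CellTiter-Glo, 20 min RT) after 48 h drug exposure of NCI-H295R cells; a titration up to 46 uM final. Data normalized to doxorubicin (100% inhibition) and DMSO (0%); 4-parameter fit gives IC50, max response.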

[13] = Cellular viability qHTS for adrenocortical cancer (ACC) cell line SW-13 (AID 1963989); conditions: SW-13 ACC cells viability, CellTiter-Glo, 48 h; activity (max response): active compounds read low; note: nearly all actives have a fitted effect of over 65% in size;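 for activity (max response): cells grown in serum-free medium with ITS supplement; % is set by controls: 0 for no effect and ±100 for the full control effect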
Method in brief: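 SW-13 cells in ITS-supplemented serum-free DMEM were plated overnight, then exposed for 48 h at 37C to compound titrations (up to 46 uM final). Viability was read by CellTiter-Glo luminescence; four-parameter logistic fits gave IC50 and efficacy.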
Potency is the fitted concentration of half-maximal effect.

Row | SMILES | Potency [1] | Potency [2] | Potency [3] | Potency [4] | Potency [5] | Potency [6] | Potency [7] | Potency [8] | Potency [9] | Potency [10] | Potency [11] | Potency [12] | activity (max response) [13] | Potency [13]
1 | O=C(Nc1cc(C(F)(F)F)cc(C(F)(F)F)c1)c1cc(Cl)ccc1O | 651 nM (active) and 934 nM (active) | 517 nM (active) and 662 nM (active) | 3320 nM (active) | 2960 nM (active) | 2960 nM (active) | 3720 nM (active) | 3320 nM (active) | 2960 nM (active) | 4180 nM (active) | 2960 nM (active) | 4180 nM (active) | 1120 nM (active) | – | –
2 | Oc1ccc(-c2nc(-c3ccc(F)cc3)c(-c3ccncc3)[nH]2)cc1 | 9.34 µM (active) | 8.33 µM (active) | 10500 nM (active) | 13200 nM (active) | 3720 nM (active) | 5260 nM (active) | 13200 nM (active) | 16600 nM (active) | 662 nM (active) | 469 nM (active) | 372 nM (active) | inactive | – | –
3 | Cc1noc(-c2ccc(CSCCC(=O)O)cc2)c1NC(=O)OC(C)c1ccccc1Cl (stereo not given) | inactive | inactive | inactive | inactive | inactive | 18700 nM (active) | inactive | inactive | inactive | inactive | – | inactive | -1.37% | –
4 | Cn1cnc2c(F)c(Nc3ccc(Br)cc3Cl)c(C(=O)NOCCO)cc21 | 0.296 µM (active) | 668 nM (active) and 164 nM (active) and 468 nM (active) | 590 nM (active) | 296 nM (active) | 296 nM (active) | 662 nM (active) | 743 nM (active) | 662 nM (active) | 662 nM (active) | 469 nM (active) | 469 nM (active) | inactive | – | –
5 | OC[C@@H](O)[C@@H](O)[C@H](O)[C@@H](O)CO | inactive | inactive | inactive | inactive | inactive | inactive | inactive | inactive | inactive | inactive | inactive | inactive | 3.97% | –
6 | CCCOc1ccc(C(=O)OCCN(CC)CC)cc1N | inactive | inactive | inactive | inactive | inactive | inactive | inactive | inactive | inactive | inactive | inactive | inactive | -2.3% and -19.7% | –
7 | O=C(NCc1ccccc1)c1csc(Nc2ccncn2)n1 | 4.68 µM (active) | 4.17 µM (active) and 20.6 µM (active) | 3320 nM (active) | 3720 nM (active) | 2350 nM (active) | 6620 nM (active) | 3720 nM (active) | 3320 nM (active) | 1660 nM (active) | 833 nM (active) | 1660 nM (active) | 31600 nM (active) | – | 25100 nM (active)
8 | CCOC(=O)C1=C(O)C(=O)N(Cc2ccccc2)C1 | inactive | inactive | inactive | inactive | inactive | inactive | inactive | inactive | inactive | inactive | inactive | inactive | 4.18% | –
9 | Nc1ncnc2nc(-c3ccc(N4CCOCC4)nc3)cc(-c3cccc(Br)c3)c12 | 4.68 µM (active) | 8.33 µM (active) | inactive | inactive | inactive | inactive | inactive | inactive | inactive | inactive | inactive | inactive | -17.8% | –
10 | COCCOc1nc(-c2ccc(Cl)c(Cl)c2)n(-c2ccc(NC(=O)CCl)cc2)n1 | 2.31 µM (active) | 1.48 µM (active) | inactive | inactive | inactive | inactive | inactive | inactive | inactive | inactive | inactive | 199 nM (active) | – | 4470 nM (active)
11 | CCCCCCCCCCCCCC(=O)N[C@H](CO)[C@H](O)c1ccc([N+](=O)[O-])cc1 | 26.3 µM (active) | 23.5 µM (active) | 2350 nM (active) | 2640 nM (active) | 1660 nM (active) | 3720 nM (active) | 2640 nM (active) | 2350 nM (active) | 1320 nM (active) | 743 nM (active) | 1320 nM (active) | inactive | 0.392% | –
12 | N#Cc1cc(NC(=O)Nc2nnc(-c3ccncc3)s2)ccc1-c1cn[nH]c1 | inactive | inactive | inactive | inactive | inactive | inactive | inactive | inactive | inactive | inactive | inactive | inactive | 13.8% | –
13 | Oc1ccc(C2=Cc3ccc(O)cc3OC2)cc1 | 0.417 µM (active) | 0.366 µM (active) | 9350 nM (active) | 11800 nM (active) | 9350 nM (active) | 2960 nM (active) | 2640 nM (active) | 2960 nM (active) | 2960 nM (active) | 3320 nM (active) | 3720 nM (active) | 11200 nM (active) | – | 7080 nM (active)
